# This is a sample that favours compounds with a hit; in the whole collection about 2.6% have one here.
# Cruzain Triton: qHTS Assay for Promiscuous and Specific Inhibitors of Cruzain (with detergent); Cruzipain (Trypanosoma cruzi), P25779; purified cruzain, Z-FR-AMC fluorescence, 0.01% Triton; Potency, µM, for the others: max response, negative = inhibition, usual class: inhibitors; 200,000 tested, 0.43% active; AID 1478, 2009;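 note: plate controls were neutral wells for no effect and buffer without enzyme for full effect; nearly all actives have a fitted effect of over 40% in size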
# Target sequence (P25779 123-467 limits assumed): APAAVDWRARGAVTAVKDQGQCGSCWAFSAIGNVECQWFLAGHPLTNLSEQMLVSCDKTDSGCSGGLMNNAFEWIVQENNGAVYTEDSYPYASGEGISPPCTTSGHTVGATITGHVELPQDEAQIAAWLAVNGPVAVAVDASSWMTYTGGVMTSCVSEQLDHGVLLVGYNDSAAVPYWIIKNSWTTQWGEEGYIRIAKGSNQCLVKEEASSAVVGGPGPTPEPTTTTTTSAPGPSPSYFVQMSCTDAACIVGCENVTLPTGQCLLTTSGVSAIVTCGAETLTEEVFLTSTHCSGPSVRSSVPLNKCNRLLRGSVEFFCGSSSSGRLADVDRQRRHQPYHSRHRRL
#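 Z-FR-AMC hydrolysis (2 uM substrate) by cruzain (1.5 nM) monitored kinetically at ex 360/em 450 nm after 15 min room-temperature compound exposure; 0.01% Triton X-100, pH 5.5, 5 mM DTT.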
# Cruzain inh noDet: qHTS Assay for Promiscuous and Specific Inhibitors of Cruzain (without detergent). 200,000 tested, 2.3% active. Potency, µM, inactives show max response, negative = inhibition, most hits filed as inhibitors. Cruzipain (Trypanosoma cruzi), P25779. purified cruzain, Z-FR-AMC fluorescence, no detergent;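 note: plate controls were enzyme without inhibitor for no effect and buffer without enzyme for full effect; nearly all actives have a fitted effect of over 40% in size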
#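 Detergent-free condition (0.00005% Triton X-100) in acetate buffer pH 5.5 with DTT. 1.5 nM enzyme and compound were pre-mixed 15 min, then 2 uM Z-FR-AMC substrate added; reaction progress from fluorescence change between first and third reads (60 s).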
# Active calls of the source: *; ? = inconclusive. Calls come from the whole dose curve; as a rule, active = well fitted curve in the direction sought with a large enough effect; inconclusive = small, poorly fitted or top-dose-only effect, or another doubt; inactive = no such curve, though single readings can be large; an effect the other way counts as inactive or inconclusive. Potency is the fitted concentration of half-maximal effect.
SMILES,Cruzain Triton,Cruzain inh noDet
Cc1ccc(/C=N/NC(=O)c2cc3c(ccc4ccccc43)o2)cc1[N+](=O)[O-],-2%,6.3µM*
Cc1nn2c(NCCCN3CCOCC3)c3c(nc2c1-c1ccccc1)CCC3,-2%,-5%
O=C(N/N=C/c1cn(-c2ccccc2)nc1-c1cccs1)c1ccccc1F,-7%,32µM*
Cc1cc(C(=O)CSc2nc3ccccc3n2CCC#N)c(C)n1Cc1cccs1,2%,16µM*
Cc1cc[c]([Sb]2[O]C([C@H](O)[C@H](O)C(=O)O)[C@@H](CO)[O]2)cc1 (some centres not stated),3%,1%
CCOC(=O)c1c(-c2ccc(C)cc2)csc1NC(=O)c1cc2ccccc2oc1=O,0%,-7%
CCOc1ccc(NC(=S)/C(=C(\[O-])c2ccc(C)c([N+](=O)[O-])c2)[n+]2ccccc2)cc1,-6%,25µM*
O=C(Nc1sc2c(c1-c1nc3ccccc3[nH]1)CCCC2)C1CCCC1,-5%,13µM*
CCOC(=O)c1cc2cc3ccccc3cc2[nH]1,-6%,25µM*
CCSc1nc(-c2ccc(OC)cc2)cc(-c2ccccc2)c1C#N,-1%,-14%
COC(=O)c1ccc(-c2nc3ccccc3o2)cc1,2%,7%
CCc1ccc(C(=O)c2cn(CC(=O)NCCc3ccccc3)c3nc(C)ccc3c2=O)cc1,0%,-12%
COc1ccc(CNC(=O)Cn2nnc(-c3ccc(NC(=O)C4CCCCC4)cc3)n2)cc1,3%,10µM*
C=CCCC(=O)Nc1nc(C)c(-c2csc(Nc3cc(OC)ccc3OC)n2)s1,-1%,?
CN1/C(=C\C(=O)COC(=O)CNC(=O)c2ccccc2F)C(C)(C)c2ccccc21,22µM*,20µM*
O=c1c2cccnc2n(Cc2ccc(Cl)cc2)c(=O)n1Cc1ccc(F)cc1,1%,0%
CCOC(=O)c1cc2c(=O)n3ccccc3nc2n(C(C)C)c1=NC(=O)c1cc2ccccc2o1,6%,?
COc1ccc(C2CC(c3cccs3)=NN2c2nc(-c3ccccc3)cs2)cc1OC (configuration not stated),-4%,7.9µM*
COCCNC(=O)C1CCN(S(=O)(=O)c2ccc3c(c2)CCCN3C(C)=O)CC1,0%,1%
COc1ccccc1N1CCNCC1,3%,10%
COc1ccc(OCC(=O)Nc2cc(-c3ccccc3F)nn2-c2ccccc2)cc1,4%,5%
COc1ccc(/C=C/c2nc(-c3ccccc3O)n[nH]2)cc1,-13%,13µM*
COc1ccc2c(c1)O[C@@H](c1ccc3c(c1)OCO3)[C@H](OC(=O)Nc1ccc(OC(F)F)cc1)C2=O,-2%,2%
C(=C\c1nc(-c2ccccc2)oc1Nc1ccc2ccccc2c1)/c1ccccc1,3%,25µM*
C/C(=N/Nc1nc(-c2ccc(Cl)cc2)cs1)c1cccs1,?,4µM*
SMILES,Cruzain Triton,Cruzain inh noDet
COc1ccc(-c2cc(-c3ccccc3)nc(SCC(=O)Nc3ccccc3F)c2C#N)cc1,1%,-6%
CCc1nnc(NC(=O)c2ccc(S(=O)(=O)N3CCCCC3C)cc2)s1 (configuration not stated),3%,-5%
CCOC(=O)c1ccc(NC(=O)CSc2nnc3c4ccccc4n(CC)c3n2)cc1,-6%,-11%
CCCn1c(=O)c2sccc2n2c(CCCC(=O)NC3CCCCC3)nnc12,-1%,5%
COc1cccc2c1Oc1ncccc1N(c1ccc(C(=O)NCc3cccc(C)c3)s1)C2,-4%,-16%
CC(C)CCn1c(SCC(=O)N2CC(=O)Nc3ccccc32)nc2scc(-c3cccs3)c2c1=O,-3%,13µM*
COc1ccccc1[C@@H]1C(c2cccc(C)c2)=NN(c2ccc(Br)cc2)[C@H]1C(=O)N1CCOC1=O,-3%,10µM*
CCN1CCN(C(=S)c2ccc(Br)cc2)CC1,4%,4%
COc1ccc2c(c1)CC(NC(=O)Nc1c(C)cc(C)cc1C)CO2 (configuration not stated),5%,-1%
COc1cccc(CNC(=O)c2cc3c(=O)oc4ccc(C)cc4c3s2)c1,1%,6%
Cc1ccccc1Nc1sc(C(=O)c2ccc(F)cc2)c(N)c1C(=O)NCCc1ccccc1,-4%,?
CC(=O)C[C@H](c1ccc([N+](=O)[O-])cc1)c1c(O)c2ccccc2oc1=O,-1%,2%
Cc1ccc(C)c(NC(=O)Cn2c(SCC(=O)NCc3ccccc3)nc3ccccc32)c1,2%,-8%
N#Cc1c(NC(=S)NC(=O)c2ccccc2)sc2c1CCC2,-7%,-7%
COc1ccc(C(=O)N/N=C/c2ccc(OC(=O)c3cccs3)cc2)cc1,0%,?
Cc1cc(O)c(C)c2c1CC[C@H]1[C@H](C)C(=O)O[C@H]21,-1%,-5%
Cc1nnc(NC(=O)c2ccc(-c3cccc(C(F)(F)F)c3)o2)s1,2%,13µM*
O=C(NCCc1ccccc1)c1ccc(Cl)c([N+](=O)[O-])c1,-7%,-20%
O=C(Cn1c(=O)c2ccccc2n(CC(=O)Nc2ccccc2F)c1=O)NCCc1ccccc1,1%,-16%
CCC(C)Sc1c(C(C)C)cnc2c1c(=O)n(C)c(=O)n2C (configuration not stated),-4%,-7%
O=C(CC1SC(=Nc2ccccc2)N(CCCO)C1=O)Nc1ccc(Cl)cc1 (configuration not stated),-13%,?
Cc1ccc(C)c(Cn2c(=O)n(-c3ccc(Cl)cc3)c(=O)c3c(C)c(C)sc32)c1,1%,-6%
Cc1oc(C)c2c(=O)cc(-c3ccc4c(c3)OCO4)cc(OC(=O)c3ccccc3Cl)c12,-2%,-4%
COc1ccccc1Nc1nc(-c2sc(NC(=O)CC(C)C)nc2C)cs1,-2%,?
O=C(Nc1ccc(Cl)cc1)NC1CCCCC1,-1%,-2%
COc1ccccc1/C=C\C=N\n1c(C2CCCCC2)n[nH]c1=S,-5%,6.3µM*
COc1ccc(/C=N/N(C(C)=O)c2nc(-c3ccc(C)cc3)cs2)cc1,-1%,-3%
Cc1ccc(-c2csc(NC(=O)CCNC(=O)c3ccccc3Cl)n2)cc1,-7%,-9%
CCOc1ccc(Nc2sc(C(=O)c3cccc(OC)c3)c(N)c2S(=O)(=O)c2ccccc2)cc1,-2%,13µM*
OCCCc1nc2ccccc2n1CCCCOc1ccccc1,-5%,-1%
